The target in assay [1] is Transcription factor E2F1 (Homo sapiens) (UniProt Q01094). As to the kind of experiment: ATG_E2F_CIS: Attagene CIS-FACTORIAL HepG2 Assay for human E2F Transcription Factor 1 (AID 2282935). The settings on record: HepG2 Attagene cis-reporter, E2F reporter RNA transcripts; actives raise or lower the signal. Put shortly:
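Fluorescent RT-PCR products, digested with HpaI for 2 h at 37 C, are separated by capillary electrophoresis. Source RNA comes from transfected HepG2 cultures treated for 24 h.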

The nature of assay [2]: ATG_E_Box_CIS: Attagene CIS-FACTORIAL HepG2 Assay for human Enhancer Box (E-box) (AID 2282936). The settings on record: HepG2 E-box cis-reporter transcription, actives raise or lower the signal. The gist of the method:
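Fluorescent reporter fragments separated by capillary electrophoresis gave the signal; mRNA came from HepG2 cells transfected with cis-element reporters and treated 24 h. Curves fitted bidirectionally relative to DMSO controls.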

Assay [3] can be described thus: ATG_M_61_CIS: Attagene CIS-FACTORIAL HepG2 Assay for M61 Transcription Factor (Internal Marker) (AID 2282937). The settings on record: HepG2 Attagene CIS-FACTORIAL M61 internal marker reporter; actives raise or lower the signal. The gist of the method: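 Readout: fluorescent reporter mRNA fragments resolved by capillary electrophoresis after RT-PCR. Transiently transfected human HepG2 cells carried MRTU constructs reporting endogenous TF activity; 24 h chemical exposure; gain or loss of signal fitted relative to DMSO.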

Assay [4] is described as follows: ATG_EGR_CIS: Attagene CIS-FACTORIAL HepG2 Assay for human Early Growth Response 1 (EGR1) (AID 2282938). The settings on record: HepG2 Attagene CIS-FACTORIAL EGR reporter mRNA; actives raise or lower the signal. The gist of the method:
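Read-out: fluorescent reporter-mRNA fragments resolved by capillary electrophoresis after RT-PCR, 24 h post-dose in transiently transfected HepG2. Endogenous transcription-factor activity reported via cis-element-regulated reporter units; gain or loss fitted relative to DMSO.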

A short description of assay [5]: ATG_M_19_CIS: Attagene CIS-FACTORIAL HepG2 Assay for M19 Transcription Factor (Internal Marker) (AID 2282939). The settings on record: HepG2 Attagene CIS-FACTORIAL M19 internal marker reporter; actives raise or lower the signal. The gist of the method:
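Internal marker readout, fitted in both directions against DMSO, from HepG2 cells carrying transfected cis-element reporter constructs; RT-PCR and capillary electrophoresis of reporter mRNA after 24 h exposure.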

A short description of assay [6]: ATG_ERE_CIS: Attagene CIS-FACTORIAL HepG2 Assay for Estrogen Response Element (ERE) (AID 2282940). The settings on record: HepG2 ERE cis-reporter, Attagene RNA transcript; actives raise or lower the signal. Put shortly: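 After 24 h compound treatment, RNA from transfected HepG2 cells was reverse-transcribed, reporter cDNA PCR-amplified, FAM-labelled, HpaI-cut and resolved by capillary electrophoresis. ERE-driven cis reporter transcripts reflect endogenous factors; gain or loss scored against DMSO.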

Assay [7] can be described thus: ATG_Ets_CIS: Attagene CIS-FACTORIAL HepG2 Assay for human Erythroblast Transformation Specific (ETS) (AID 2282941). The settings on record: HepG2 ETS cis-reporter transcription, actives raise or lower the signal. Put shortly:
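Bidirectional fit versus DMSO of reporter mRNA signal, detected by RT-PCR and capillary electrophoresis in HepG2 cells transiently transfected with cis-element reporters and dosed 24 h.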

Assay [8] has as its target Hepatocyte nuclear factor 3-beta (Homo sapiens) (UniProt Q9Y261). The experiment in a line: ATG_FoxA2_CIS: Attagene CIS-FACTORIAL HepG2 Assay for human Forkhead box A2 (FOXA2) (AID 2282942). The settings on record: HepG2 cis-reporter transcription factor activity, 24 h; actives raise or lower the signal. Put shortly:
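Readout: fluorescent reporter transcripts resolved by capillary electrophoresis after RT-PCR. Transiently transfected HepG2, 24 h compound exposure, endogenous TF activity at cis promoter elements. Gain or loss of signal fitted relative to DMSO.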

Assay [9] is described as follows: ATG_FoxO_CIS: Attagene CIS-FACTORIAL HepG2 Assay for human Forkhead box O (FoxO) (AID 2282943). The settings on record: HepG2 Attagene cis-reporter, FoxO element, mRNA; actives raise or lower the signal. The gist of the method: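 HepG2, transient MRTU transfection (cis element, endogenous TFs). Dose 24 h. TriZol RNA → oligo(dT) RT → PCR → 6-FAM primer extension → HpaI cut → CE. Gain/loss vs DMSO.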

Assay [10] can be described thus: ATG_GLI_CIS: Attagene CIS-FACTORIAL HepG2 Assay for human Zinc Finger Protein GLI1 (AID 2282945). The settings on record: HepG2, Attagene cis-factorial reporter mRNA, GLI element; actives raise or lower the signal. Put shortly:
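Bidirectional curve fits relative to DMSO, using reporter mRNA levels from RT-PCR plus capillary electrophoresis. Cells were HepG2 transiently carrying cis-regulated reporter constructs, harvested 24 h after dosing.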

The nature of assay [11]: ATG_ISRE_CIS: Attagene CIS-FACTORIAL HepG2 Assay for human Interferon Regulatory Factor 1 (IRF1) binding to an Interferon-Stimulated Response Element (ISRE) (AID 2282948). The settings on record: HepG2 ISRE cis-reporter (Attagene), mRNA transcription readout; actives raise or lower the signal. The gist of the method:
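Uses HepG2 liver cells transfected with cis-regulated reporters and measures mRNA 24 h post-dosing through RT-PCR, primer-extension labelling and capillary electrophoresis, with DMSO as negative control.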

Assay [12] is described as follows: ATG_M_32_CIS: Attagene CIS-FACTORIAL HepG2 Assay for M32 Transcription Factor (Internal Marker) (AID 2282949).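 Note: background control marker of the multiplexed CIS panel rather than a real target.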 The settings on record: HepG2 Attagene cis-factorial M32 reporter, mRNA; actives raise or lower the signal. Put shortly: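 Using DMSO as baseline, bidirectional curve fits were applied to reporter mRNA signals. These came from transiently transfected HepG2 cells exposed for 24 h, with RNA analysed by RT-PCR, FAM primer extension, HpaI digestion and CE.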

Assay [13] can be described thus: ATG_M_06_CIS: Attagene CIS-FACTORIAL HepG2 Assay for M06 Transcription Factor (Internal Marker) (AID 2282950). The settings on record: HepG2 Attagene CIS-FACTORIAL M06 internal marker reporter; actives raise or lower the signal. The gist of the method:
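Serves as a background control readout. Transfected HepG2 exposed to compounds for 24 h, then reporter transcripts quantified by fluorescent RT-PCR and capillary electrophoresis. Both directions fitted against DMSO baseline.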

The target in assay [14] is Hypoxia-inducible factor 1-alpha (Homo sapiens) (UniProt Q16665). The experiment in a line: ATG_HIF1a_CIS: Attagene CIS-FACTORIAL HepG2 Assay for human Hypoxia Inducible Factor 1 (HIF1A) (AID 2282951). The settings on record: HepG2 Attagene cis-factorial HIF1a reporter transcription; actives raise or lower the signal. The gist of the method:
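RT-PCR/capillary electrophoresis fluorescence readout of reporter transcripts from endogenous-TF-driven cis elements in transfected HepG2 cells, 24 h exposure; activity fitted in both directions against DMSO controls.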

Assay [15] concerns the target Heat shock factor protein 1 (Homo sapiens) (UniProt Q00613). The experiment in a line: ATG_HSE_CIS: Attagene CIS-FACTORIAL HepG2 Assay for human Heat Shock Transcription Factor 1 (HSE) (AID 2282953). The settings on record: HepG2 HSE cis-reporter, Attagene RNA transcription; actives raise or lower the signal. The gist of the method: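 Endogenous transcription factor activity in transiently transfected HepG2, read as reporter mRNA by RT-PCR with fluorescent capillary electrophoresis after 24 h. Gain or loss of signal fitted versus DMSO baseline.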

Assay [16] in a line: ATG_MRE_CIS: Attagene CIS-FACTORIAL HepG2 Assay for human Metal Responsive Element (MRE) (AID 2282954). The settings on record: HepG2 MRE cis-reporter transcription, Attagene multiplex; actives raise or lower the signal. The gist of the method: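 Multiplexed cis-reporter assay in human HepG2 liver cells, 24 h incubation with test chemical. Reporter transcripts measured by RT-PCR and capillary electrophoresis; values from bidirectional curve fitting versus DMSO.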

Assay [17] can be described thus: ATG_GATA_CIS: Attagene CIS-FACTORIAL HepG2 Assay for human GATA Binding Protein (AID 2282944). The settings on record: HepG2 GATA cis-element reporter, Attagene multiplex mRNA; actives raise or lower the signal. Put shortly: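 Reporter transcripts from a GATA cis-regulated unit, among multiplexed reporters in transfected HepG2 cells, were measured by RT-PCR with capillary electrophoresis after 24 h dosing. Induction or loss scored relative to DMSO.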

The target in assay [18] is Bile acid receptor (Homo sapiens) (UniProt Q96RI1). As to the kind of experiment: ATG_IR1_CIS: Attagene CIS-FACTORIAL HepG2 Assay for human Nuclear Receptor Subfamily 1 Group H Member 4 (NR1H4), IR1 submotif (AID 2282946). The settings on record: IR1 reporter transcription, actives raise or lower the signal. Put shortly: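 HepG2 cells transiently transfected with multiplexed cis-element reporter units read endogenous transcription factor activity. After 24 h compound exposure, reporter mRNA was quantified by RT-PCR, fluorescent labelling, HpaI digestion and capillary electrophoresis; bidirectional fitting versus DMSO baseline.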
Sequence of Bile acid receptor (Homo sapiens) (Q96RI1 whole entry, looked up): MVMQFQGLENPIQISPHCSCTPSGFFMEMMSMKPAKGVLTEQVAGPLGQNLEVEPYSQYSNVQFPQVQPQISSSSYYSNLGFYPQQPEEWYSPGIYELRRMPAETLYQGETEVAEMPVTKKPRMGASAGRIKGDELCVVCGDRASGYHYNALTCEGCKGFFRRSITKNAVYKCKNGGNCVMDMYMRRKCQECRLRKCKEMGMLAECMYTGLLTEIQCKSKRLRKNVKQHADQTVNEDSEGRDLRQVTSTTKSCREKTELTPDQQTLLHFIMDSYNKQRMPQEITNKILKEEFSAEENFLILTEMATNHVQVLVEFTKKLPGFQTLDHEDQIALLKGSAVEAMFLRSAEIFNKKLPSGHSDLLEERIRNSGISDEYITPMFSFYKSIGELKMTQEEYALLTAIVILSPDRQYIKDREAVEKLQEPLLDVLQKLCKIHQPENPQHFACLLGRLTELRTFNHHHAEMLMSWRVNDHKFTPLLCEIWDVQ

The nature of assay [19]: ATG_GRE_CIS: Attagene CIS-FACTORIAL HepG2 Assay for human Glucocorticoid Response Elements (GRE) (AID 2282947). The settings on record: HepG2 GRE cis-reporter, Attagene multiplex mRNA; actives raise or lower the signal. Put shortly: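 Multiplexed cis-reporter mRNA induction, HepG2, 24 h post-dose. RT-PCR, FAM-labelled, HpaI-digested amplicons by CE. Bidirectional fit vs DMSO.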

In assay [20] the target is Hepatocyte nuclear factor 6 (Homo sapiens) (UniProt Q9UBC0). The experiment in a line: ATG_HNF6_CIS: Attagene CIS-FACTORIAL HepG2 Assay for human Hepatocyte Nuclear Factor 6 (HNF6) (AID 2282952). The settings on record: HepG2 Attagene cis-factorial HNF6 reporter transcription; actives raise or lower the signal. The gist of the method: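 Readout: fluorescent reporter-transcript fragments resolved by capillary electrophoresis after RT-PCR, reflecting endogenous factor activity in transfected HepG2. Exposure 24 h. Gain or loss of signal fitted bidirectionally against DMSO.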
Sequence of Hepatocyte nuclear factor 6 (Homo sapiens) (Q9UBC0 whole entry, looked up, the tested form may be a part): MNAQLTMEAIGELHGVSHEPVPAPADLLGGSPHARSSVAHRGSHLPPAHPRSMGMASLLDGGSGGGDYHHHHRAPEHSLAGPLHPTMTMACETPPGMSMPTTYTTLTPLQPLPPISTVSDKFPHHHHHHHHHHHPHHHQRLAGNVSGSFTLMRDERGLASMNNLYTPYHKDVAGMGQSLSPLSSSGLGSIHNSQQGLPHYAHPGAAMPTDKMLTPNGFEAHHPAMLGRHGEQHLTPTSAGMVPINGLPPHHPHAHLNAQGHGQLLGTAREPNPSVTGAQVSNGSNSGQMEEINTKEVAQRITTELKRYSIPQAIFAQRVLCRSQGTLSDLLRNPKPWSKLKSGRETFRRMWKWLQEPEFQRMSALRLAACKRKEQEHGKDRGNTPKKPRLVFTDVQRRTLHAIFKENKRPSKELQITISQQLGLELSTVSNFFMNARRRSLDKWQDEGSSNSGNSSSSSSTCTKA

The source of these data is PubChem BioAssay (EPA / NIEHS).

“And” between values parts separate entries of the source, which are not always exact repeats. Identical values can stand only once. Some compounds were tested as several samples or in several runs, with calls that do not always agree. The source made the active and inactive calls. Rule for the calls: active = hit-call score of the fitted dose curve at least 0.9, where 1 is the maximum; inactive = score below 0.9.

Sequence of Transcription factor E2F1 (Homo sapiens) (Q01094 whole entry, looked up): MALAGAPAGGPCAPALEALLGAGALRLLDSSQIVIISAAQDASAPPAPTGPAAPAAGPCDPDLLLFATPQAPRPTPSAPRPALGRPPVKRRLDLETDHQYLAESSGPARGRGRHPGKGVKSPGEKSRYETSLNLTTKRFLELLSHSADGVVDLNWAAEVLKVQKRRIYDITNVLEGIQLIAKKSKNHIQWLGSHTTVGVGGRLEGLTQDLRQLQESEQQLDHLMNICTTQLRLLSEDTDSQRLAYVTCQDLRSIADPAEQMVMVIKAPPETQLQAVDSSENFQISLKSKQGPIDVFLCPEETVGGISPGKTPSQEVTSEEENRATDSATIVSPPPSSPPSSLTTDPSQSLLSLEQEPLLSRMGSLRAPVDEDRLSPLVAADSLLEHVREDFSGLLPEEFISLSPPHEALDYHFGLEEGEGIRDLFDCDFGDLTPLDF
Sequence of Heat shock factor protein 1 (Homo sapiens) (Q00613 whole entry, looked up): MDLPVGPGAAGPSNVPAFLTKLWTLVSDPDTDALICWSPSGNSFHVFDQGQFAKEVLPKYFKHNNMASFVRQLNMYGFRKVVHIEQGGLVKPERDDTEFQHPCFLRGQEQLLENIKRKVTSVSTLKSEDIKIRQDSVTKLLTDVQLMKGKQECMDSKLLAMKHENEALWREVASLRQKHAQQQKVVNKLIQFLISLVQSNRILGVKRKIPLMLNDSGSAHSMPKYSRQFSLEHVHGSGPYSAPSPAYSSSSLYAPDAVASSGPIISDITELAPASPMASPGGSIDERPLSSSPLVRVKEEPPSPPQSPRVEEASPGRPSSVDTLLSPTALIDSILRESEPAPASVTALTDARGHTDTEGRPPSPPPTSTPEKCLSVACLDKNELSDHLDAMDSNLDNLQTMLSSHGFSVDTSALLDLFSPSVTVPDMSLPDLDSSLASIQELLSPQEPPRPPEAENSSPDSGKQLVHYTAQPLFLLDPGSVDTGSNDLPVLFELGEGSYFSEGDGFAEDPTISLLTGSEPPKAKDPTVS
Sequence of Hypoxia-inducible factor 1-alpha (Homo sapiens) (Q16665 whole entry, looked up): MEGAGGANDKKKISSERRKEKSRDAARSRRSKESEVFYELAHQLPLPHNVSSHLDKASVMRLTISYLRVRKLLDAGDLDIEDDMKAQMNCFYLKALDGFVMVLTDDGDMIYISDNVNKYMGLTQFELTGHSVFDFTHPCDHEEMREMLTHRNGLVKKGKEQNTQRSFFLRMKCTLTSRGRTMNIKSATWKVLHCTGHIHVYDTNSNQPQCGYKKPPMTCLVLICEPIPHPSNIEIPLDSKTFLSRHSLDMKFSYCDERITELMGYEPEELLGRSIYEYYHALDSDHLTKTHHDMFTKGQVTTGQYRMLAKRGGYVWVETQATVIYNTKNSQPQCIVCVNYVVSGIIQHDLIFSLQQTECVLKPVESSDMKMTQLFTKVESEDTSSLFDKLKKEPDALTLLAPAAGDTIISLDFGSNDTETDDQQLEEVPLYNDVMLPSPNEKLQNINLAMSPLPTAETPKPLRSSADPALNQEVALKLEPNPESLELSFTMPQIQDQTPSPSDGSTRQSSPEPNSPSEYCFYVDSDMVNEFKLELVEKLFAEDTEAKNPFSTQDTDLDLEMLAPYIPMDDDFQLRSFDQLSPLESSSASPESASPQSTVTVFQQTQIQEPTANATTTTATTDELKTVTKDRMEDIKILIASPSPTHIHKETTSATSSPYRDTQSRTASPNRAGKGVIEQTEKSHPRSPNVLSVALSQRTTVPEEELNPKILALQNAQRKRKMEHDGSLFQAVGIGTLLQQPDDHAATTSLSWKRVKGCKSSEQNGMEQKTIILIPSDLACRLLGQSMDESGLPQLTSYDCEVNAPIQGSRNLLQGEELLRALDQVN
Sequence of Hepatocyte nuclear factor 3-beta (Homo sapiens) (Q9Y261 whole entry, looked up): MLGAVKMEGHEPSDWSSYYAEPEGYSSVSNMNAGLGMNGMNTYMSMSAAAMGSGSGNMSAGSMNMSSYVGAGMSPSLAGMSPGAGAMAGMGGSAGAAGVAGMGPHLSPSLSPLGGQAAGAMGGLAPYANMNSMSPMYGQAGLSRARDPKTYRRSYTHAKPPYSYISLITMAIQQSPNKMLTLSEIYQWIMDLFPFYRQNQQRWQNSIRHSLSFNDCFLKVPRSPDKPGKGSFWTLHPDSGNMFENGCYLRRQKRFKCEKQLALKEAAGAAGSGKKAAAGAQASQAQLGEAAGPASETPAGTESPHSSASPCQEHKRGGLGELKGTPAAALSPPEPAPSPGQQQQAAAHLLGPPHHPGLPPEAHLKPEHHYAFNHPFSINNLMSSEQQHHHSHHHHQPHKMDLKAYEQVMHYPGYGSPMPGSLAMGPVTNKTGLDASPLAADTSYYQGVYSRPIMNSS

A word on the AC50: it is the midpoint of the concentration-response curve, whichever way the signal moves. Regarding `O=[N+]([O-])c1ccc(O)cc1`, the result in [1], in [2], in assay [3], in assay [4], in [5] and in [6] was inactive. The call in assay [7], in assay [8], in [9], in assay [10], in assay [11] and in assay [12] was inactive. Moreover, the molecule was classed as inactive in assay [13], in assay [14], in assay [15] and in assay [16]. The AC50 in assay [14] is 151 µM (active).

On to `C#C[C@]1(O)CC[C@H]2[C@@H]3CCC4=CC(=O)CC[C@@H]4[C@H]3CC[C@@]21C`, for which the outcome in assay [1], in assay [2], in assay [3], in assay [4], in assay [5] and in [7] was inactive. For the same molecule, the molecule was classed as inactive in [9], in assay [17], in assay [10], in assay [11], in [12] and in assay [13]. The molecule was classed as inactive in assay [15] and in assay [16].

Regarding `COC(=O)CCCCC(=O)OC`, the molecule was called inactive in assay [1], in assay [2], in [3], in assay [4], in assay [5] and in assay [6]. Further, the molecule was classed as inactive in [7], in assay [8], in assay [9], in assay [10], in assay [18] and in assay [19]. For the same molecule, the result in assay [11], in [12], in assay [13], in [14], in assay [20] and in assay [15] was inactive. In addition, the molecule was called inactive in assay [16].

On to `CC(=O)CC(C)(C)O`, for which the molecule was called inactive in assay [1], in assay [2], in assay [3], in assay [4], in assay [5] and in assay [6]. Moreover, the molecule was classed as inactive in assay [7], in assay [8], in [9], in [10], in assay [18] and in assay [19]. Also, the molecule was called inactive in [11], in [12], in assay [13], in assay [14], in assay [15] and in assay [16].

As for `Cc1cc(CCN2CCN(c3nsc4ccccc34)CC2)cc2c1NC(=O)CC2(C)C`, the result in [1], in [2], in assay [3], in assay [5], in assay [6] and in assay [7] was inactive. In addition, the outcome in assay [8], in assay [9], in [10], in assay [18], in [12] and in assay [13] was inactive. For the same molecule, the call in assay [14] and in assay [15] was inactive. In addition, the AC50 in assay [4] was 4.06 µM (active); in assay [11], 8.79 µM (active); in assay [16], 13.3 µM (active).

Consider `CCc1ccc(CCOc2ccc(CC3SC(=O)NC3=O)cc2)nc1` (centres undefined), for which the result in assay [1], in assay [2], in [3], in [4], in [5] and in assay [7] was inactive. In addition, the molecule was called inactive in assay [8], in assay [9], in assay [17], in assay [10], in assay [19] and in assay [11]. In addition, the result in assay [12], in [13], in assay [14], in assay [20], in assay [15] and in [16] was inactive. The AC50 in [6] is 19.8 µM (active) and 41.4 µM (active).
